We go through 18 compounds from PubChem BioAssay (EPA / NIEHS).

Results filed as inconclusive are left out. The source made the active and inactive calls. Rule for the calls: active = hit-call score of the fitted dose curve at least 0.9, where 1 is the maximum; inconclusive = response in the unintended direction; inactive = score below 0.9.

Experiment [1] addresses Tyrosine-protein phosphatase non-receptor type 11 (Homo sapiens) (UniProt Q06124). Kind of experiment: NVS_ENZ_hPTPN11: NovaScreen (NVS) Enzymatic Assay for human Protein Tyrosine Phosphatase Non-receptor Type 11 (PTPN11) (AID 2283202). A digest of the protocol: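 Recombinant human PTPN11 activity on a fluorescent substrate, with substrate/product separated by electrophoretic mobility shift; read 0.5 h after dosing, loss of signal vs DMSO. Duplicate 25 uM screen, then concentration-response up to 50 uM.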

Experiment [2] deals with Tyrosine-protein phosphatase non-receptor type 12 (Homo sapiens) (UniProt Q05209). Nature of the experiment: NVS_ENZ_hPTPN12: NovaScreen (NVS) Enzymatic Assay for human Protein Tyrosine Phosphatase Non-receptor Type 12 (PTPN12) (AID 2283204). In a few lines:
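Single-concentration duplicates (25 uM) preceded singleton concentration-response up to 50 uM for chemicals passing threshold. Cell-free recombinant PTPN12 activity was read 1.33 h after dosing via fluorescence after mobility-shift separation; loss of signal versus DMSO.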

The target in experiment [3] is human Protein Tyrosine Phosphatase Non-receptor Type 4 (PTPN4), PTPN4 (gene 5775) (UniProt P29074). Nature of the experiment: NVS_ENZ_hPTPN4: NovaScreen (NVS) Enzymatic Assay for human Protein Tyrosine Phosphatase Non-receptor Type 4 (PTPN4) (AID 2283208). A digest of the protocol: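 Cell-free assay of PTPN4 expressed in Sf9 cells, using a fluorescent substrate with product separated by mobility shift; read 1.33 h after dosing. Single-point screen at 25 uM, then concentration-response up to 50 uM. Loss of signal relative to DMSO.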

Experiment [4] deals with human Rho Associated Coiled-coil Containing Protein Kinase 1 (ROCK1), ROCK1 (gene 6093) (UniProt Q13464). Nature of the experiment: NVS_ENZ_hROCK1: NovaScreen (NVS) Enzymatic Assay for human Rho Associated Coiled-coil Containing Protein Kinase 1 (ROCK1) (AID 2283214). A digest of the protocol: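 Cell-free recombinant human ROCK1 activity assay; fluorescent substrate and product separated by electrophoretic mobility shift, read 1 h after dosing. Screened in duplicate at 25 uM; loss of signal versus DMSO baseline scored as inhibition.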

Experiment [5] has as its target rabbit Imidazoline 2 Central (I2C), CKB (gene 100009085) (UniProt P00567). Kind of experiment: NVS_ENZ_rabI2C: NovaScreen (NVS) Enzymatic Assay for rabbit Imidazoline 2 Central (I2C) (AID 2283228). A digest of the protocol:
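Rabbit brain membranes, cell-free; readout by filter-based scintillation counting 1.5 hours after dosing, loss of signal vs DMSO. Initial duplicate test at 25 uM, then concentration-response with 50 uM top concentration.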

In experiment [6] the target is human Vascular Endothelial Growth Factor Receptor 2 (VEGFR2), KDR (gene 3791) (UniProt P35968). Kind of experiment: NVS_ENZ_hVEGFR2: NovaScreen (NVS) Enzymatic Assay for human Vascular Endothelial Growth Factor Receptor 2 (VEGFR2) (AID 2283230). In a few lines: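 Cell-free recombinant VEGFR2 kinase, fluorescent substrate with electrophoretic mobility-shift separation; read 1 h after dosing. Screened at 25 uM in duplicate, hits to concentration-response up to 50 uM; loss-of-signal versus DMSO.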

Experiment [7] has as its target human Sirtuin 1 (SIRT1), SIRT1 (gene 23411) (UniProt Q96EB6). Kind of experiment: NVS_ENZ_hSIRT1: NovaScreen (NVS) Enzymatic Assay for human Sirtuin 1 (SIRT1) (AID 2283219). A digest of the protocol: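 Cell-free recombinant SIRT1 with a fluorescent substrate; substrate and product separated by electrophoretic mobility shift and read by fluorescence intensity, 1 h after dosing. Primary screen at 25 uM in duplicate; hits re-run in concentration-response up to 50 uM, relative to DMSO.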

The target of experiment [8] is human Vascular Endothelial Growth Factor Receptor 1 (VEGFR1), FLT1 (gene 2321) (UniProt P17948). Nature of the experiment: NVS_ENZ_hVEGFR1: NovaScreen (NVS) Enzymatic Assay for human Vascular Endothelial Growth Factor Receptor 1 (VEGFR1) (AID 2283226). In a few lines:
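Cell-free assay of recombinant human VEGFR1 kinase with substrate, measured 1 h after dosing; fluorescence with electrophoretic mobility-shift separation of substrate and product, referenced to DMSO; primary screen at 25 uM in duplicate, actives then run in concentration series.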

Experiment [9] concerns the target human Sirtuin 2 (SIRT2), SIRT2 (gene 22933) (UniProt Q8IXJ6). Nature of the experiment: NVS_ENZ_hSIRT2: NovaScreen (NVS) Enzymatic Assay for human Sirtuin 2 (SIRT2) (AID 2283217). In a few lines:
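Cell-free recombinant human SIRT2, fluorescent substrate with product separated by electrophoretic mobility shift, 1 hr. Screened in duplicate at 25 uM; hits rerun singly in concentration-response up to 50 uM, relative to DMSO.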

Experiment [10] concerns the target human Protein Tyrosine Phosphatase Receptor Type F (PTPRF), PTPRF (gene 5792) (UniProt P10586). Kind of experiment: NVS_ENZ_hPTPRF: NovaScreen (NVS) Enzymatic Assay for human Protein Tyrosine Phosphatase Receptor Type F (PTPRF) (AID 2283213). A digest of the protocol:
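Cell-free fluorescence enzyme assay with recombinant protein and substrate; product separated by electrophoretic mobility shift. Read 1 h after dosing, single 25 uM duplicate screen, then concentration-response up to 50 uM; loss of signal vs DMSO.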

In experiment [11] the target is human Sirtuin 3 (SIRT3), SIRT3 (gene 23410) (UniProt Q9NTG7). Nature of the experiment: NVS_ENZ_hSIRT3: NovaScreen (NVS) Enzymatic Assay for human Sirtuin 3 (SIRT3) (AID 2283222). In a few lines:
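Cell-free enzyme assay with recombinant protein and fluorescent substrate, product separated by electrophoretic mobility shift; read 1 hour after dosing. Screened in duplicate at 25 uM, then singleton concentration-response up to 50 uM; loss of signal versus DMSO.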

Experiment [12] concerns the target human Vascular Endothelial Growth Factor Receptor 3 (VEGFR3), FLT4 (gene 2324) (UniProt P35916). Kind of experiment: NVS_ENZ_hVEGFR3: NovaScreen (NVS) Enzymatic Assay for human Vascular Endothelial Growth Factor Receptor 3 (VEGFR3) (AID 2283229). A digest of the protocol:
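Cell-free recombinant VEGFR3 kinase reaction with fluorescent substrate, read 1 h after dosing by electrophoretic mobility shift separation of substrate and product. Single-concentration duplicate screen at 25 uM, then concentration-response up to 50 uM; loss of activity versus DMSO.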

In experiment [13] the target is Tyrosine-protein phosphatase non-receptor type 14 (Homo sapiens) (UniProt Q15678). Nature of the experiment: NVS_ENZ_hPTPN14: NovaScreen (NVS) Enzymatic Assay for human Protein Tyrosine Phosphatase Non-receptor Type 14 (PTPN14) (AID 2283206). A digest of the protocol:
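Cell-free recombinant human PTPN14 with fluorescent substrate, read 0.5 h after dosing by fluorescence and electrophoretic mobility shift separating substrate from product. Primary screen at 25 uM in duplicate; hits run to 50 uM maximum; loss of signal versus DMSO.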

In experiment [14] the target is human Protein Tyrosine Phosphatase Non-receptor Type 9 (PTPN9), PTPN9 (gene 5780) (UniProt P43378). Nature of the experiment: NVS_ENZ_hPTPN9: NovaScreen (NVS) Enzymatic Assay for human Protein Tyrosine Phosphatase Non-receptor Type 9 (PTPN9) (AID 2283209). A digest of the protocol:
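Sf9-expressed enzyme in a cell-free assay, fluorescence read 1.33 h after dosing with mobility-shift separation of substrate and product. Tested at 25 uM in duplicate, then up to 50 uM; signal loss versus DMSO.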

human Sirtuin 2 (SIRT2), SIRT2 (gene 22933), sequence (Q8IXJ6 whole entry, looked up): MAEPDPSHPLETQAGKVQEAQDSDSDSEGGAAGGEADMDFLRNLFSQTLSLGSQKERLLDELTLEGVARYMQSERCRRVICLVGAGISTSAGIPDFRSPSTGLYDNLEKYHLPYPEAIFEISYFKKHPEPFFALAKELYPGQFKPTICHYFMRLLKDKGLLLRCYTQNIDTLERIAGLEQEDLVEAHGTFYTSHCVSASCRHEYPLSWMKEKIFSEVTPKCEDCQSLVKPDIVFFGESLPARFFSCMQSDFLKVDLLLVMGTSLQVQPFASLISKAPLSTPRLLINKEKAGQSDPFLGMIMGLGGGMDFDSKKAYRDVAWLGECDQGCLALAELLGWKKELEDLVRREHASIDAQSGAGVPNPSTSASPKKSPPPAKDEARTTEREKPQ
rabbit Imidazoline 2 Central (I2C), CKB (gene 100009085), sequence (P00567 whole entry, looked up): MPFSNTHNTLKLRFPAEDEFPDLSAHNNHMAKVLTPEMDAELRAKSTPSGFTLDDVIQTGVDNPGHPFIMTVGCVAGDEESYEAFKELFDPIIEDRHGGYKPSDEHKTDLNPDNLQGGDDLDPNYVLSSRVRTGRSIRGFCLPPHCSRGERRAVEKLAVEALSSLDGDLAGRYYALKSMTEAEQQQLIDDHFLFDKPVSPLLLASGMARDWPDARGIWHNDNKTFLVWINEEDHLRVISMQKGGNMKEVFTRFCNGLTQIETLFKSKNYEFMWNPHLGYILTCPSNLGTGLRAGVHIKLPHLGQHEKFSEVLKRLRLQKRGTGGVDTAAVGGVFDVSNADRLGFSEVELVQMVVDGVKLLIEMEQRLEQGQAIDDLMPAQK
human Rho Associated Coiled-coil Containing Protein Kinase 1 (ROCK1), ROCK1 (gene 6093), sequence (Q13464 whole entry, looked up): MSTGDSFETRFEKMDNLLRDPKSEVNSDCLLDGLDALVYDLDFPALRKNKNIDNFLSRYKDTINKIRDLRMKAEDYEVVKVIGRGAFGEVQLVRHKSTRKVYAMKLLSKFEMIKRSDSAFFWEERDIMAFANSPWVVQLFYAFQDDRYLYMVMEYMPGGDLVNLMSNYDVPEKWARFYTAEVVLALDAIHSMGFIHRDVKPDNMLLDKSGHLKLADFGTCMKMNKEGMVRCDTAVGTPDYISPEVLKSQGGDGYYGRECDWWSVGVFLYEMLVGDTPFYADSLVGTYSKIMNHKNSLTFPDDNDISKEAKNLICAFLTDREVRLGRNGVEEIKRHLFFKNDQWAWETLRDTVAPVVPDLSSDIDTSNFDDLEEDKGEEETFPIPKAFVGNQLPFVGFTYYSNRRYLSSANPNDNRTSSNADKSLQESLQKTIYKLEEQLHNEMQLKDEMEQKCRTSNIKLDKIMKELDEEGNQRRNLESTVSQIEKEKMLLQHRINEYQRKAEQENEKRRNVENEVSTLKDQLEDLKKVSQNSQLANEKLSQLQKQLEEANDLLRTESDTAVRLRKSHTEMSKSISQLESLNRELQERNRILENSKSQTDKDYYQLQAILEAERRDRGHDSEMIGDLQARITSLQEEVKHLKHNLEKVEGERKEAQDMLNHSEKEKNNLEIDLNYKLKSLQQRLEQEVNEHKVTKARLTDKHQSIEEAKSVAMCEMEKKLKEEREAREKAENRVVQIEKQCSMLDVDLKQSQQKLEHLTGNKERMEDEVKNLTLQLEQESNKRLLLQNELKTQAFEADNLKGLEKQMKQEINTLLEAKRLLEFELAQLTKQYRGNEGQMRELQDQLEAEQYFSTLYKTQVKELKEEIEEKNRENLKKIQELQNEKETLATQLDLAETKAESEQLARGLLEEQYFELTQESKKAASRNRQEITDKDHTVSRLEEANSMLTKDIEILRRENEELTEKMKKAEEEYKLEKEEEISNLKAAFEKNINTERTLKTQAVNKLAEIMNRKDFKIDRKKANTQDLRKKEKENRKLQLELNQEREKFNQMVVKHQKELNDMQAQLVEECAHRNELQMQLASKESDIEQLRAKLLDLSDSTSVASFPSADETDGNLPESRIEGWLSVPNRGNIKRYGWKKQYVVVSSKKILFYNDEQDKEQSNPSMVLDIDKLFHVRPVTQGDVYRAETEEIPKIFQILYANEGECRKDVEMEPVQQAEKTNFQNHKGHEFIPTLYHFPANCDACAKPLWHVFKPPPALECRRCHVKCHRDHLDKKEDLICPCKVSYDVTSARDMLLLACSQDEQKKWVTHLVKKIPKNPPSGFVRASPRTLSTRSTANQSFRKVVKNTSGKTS
human Sirtuin 1 (SIRT1), SIRT1 (gene 23411), sequence (Q96EB6 whole entry, looked up): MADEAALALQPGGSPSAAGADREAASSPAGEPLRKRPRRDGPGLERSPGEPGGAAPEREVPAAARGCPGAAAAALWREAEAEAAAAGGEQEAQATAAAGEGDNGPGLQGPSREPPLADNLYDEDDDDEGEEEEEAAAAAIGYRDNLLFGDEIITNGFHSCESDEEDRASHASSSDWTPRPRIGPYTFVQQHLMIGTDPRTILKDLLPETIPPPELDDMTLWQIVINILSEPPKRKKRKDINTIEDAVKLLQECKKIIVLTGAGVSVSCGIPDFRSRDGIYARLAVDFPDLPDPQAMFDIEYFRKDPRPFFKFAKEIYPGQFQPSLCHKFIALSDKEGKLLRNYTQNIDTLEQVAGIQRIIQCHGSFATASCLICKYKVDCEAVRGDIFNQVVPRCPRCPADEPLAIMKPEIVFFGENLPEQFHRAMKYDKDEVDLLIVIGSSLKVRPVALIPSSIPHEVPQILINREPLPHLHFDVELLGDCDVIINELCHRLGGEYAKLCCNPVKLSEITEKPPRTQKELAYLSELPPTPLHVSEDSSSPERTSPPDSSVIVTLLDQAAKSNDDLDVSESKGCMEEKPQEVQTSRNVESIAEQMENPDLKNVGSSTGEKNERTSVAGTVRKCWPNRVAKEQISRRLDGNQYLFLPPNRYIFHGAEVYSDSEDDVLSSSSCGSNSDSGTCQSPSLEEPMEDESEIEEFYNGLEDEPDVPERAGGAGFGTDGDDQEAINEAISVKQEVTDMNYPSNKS
human Vascular Endothelial Growth Factor Receptor 1 (VEGFR1), FLT1 (gene 2321), sequence (P17948 whole entry, looked up): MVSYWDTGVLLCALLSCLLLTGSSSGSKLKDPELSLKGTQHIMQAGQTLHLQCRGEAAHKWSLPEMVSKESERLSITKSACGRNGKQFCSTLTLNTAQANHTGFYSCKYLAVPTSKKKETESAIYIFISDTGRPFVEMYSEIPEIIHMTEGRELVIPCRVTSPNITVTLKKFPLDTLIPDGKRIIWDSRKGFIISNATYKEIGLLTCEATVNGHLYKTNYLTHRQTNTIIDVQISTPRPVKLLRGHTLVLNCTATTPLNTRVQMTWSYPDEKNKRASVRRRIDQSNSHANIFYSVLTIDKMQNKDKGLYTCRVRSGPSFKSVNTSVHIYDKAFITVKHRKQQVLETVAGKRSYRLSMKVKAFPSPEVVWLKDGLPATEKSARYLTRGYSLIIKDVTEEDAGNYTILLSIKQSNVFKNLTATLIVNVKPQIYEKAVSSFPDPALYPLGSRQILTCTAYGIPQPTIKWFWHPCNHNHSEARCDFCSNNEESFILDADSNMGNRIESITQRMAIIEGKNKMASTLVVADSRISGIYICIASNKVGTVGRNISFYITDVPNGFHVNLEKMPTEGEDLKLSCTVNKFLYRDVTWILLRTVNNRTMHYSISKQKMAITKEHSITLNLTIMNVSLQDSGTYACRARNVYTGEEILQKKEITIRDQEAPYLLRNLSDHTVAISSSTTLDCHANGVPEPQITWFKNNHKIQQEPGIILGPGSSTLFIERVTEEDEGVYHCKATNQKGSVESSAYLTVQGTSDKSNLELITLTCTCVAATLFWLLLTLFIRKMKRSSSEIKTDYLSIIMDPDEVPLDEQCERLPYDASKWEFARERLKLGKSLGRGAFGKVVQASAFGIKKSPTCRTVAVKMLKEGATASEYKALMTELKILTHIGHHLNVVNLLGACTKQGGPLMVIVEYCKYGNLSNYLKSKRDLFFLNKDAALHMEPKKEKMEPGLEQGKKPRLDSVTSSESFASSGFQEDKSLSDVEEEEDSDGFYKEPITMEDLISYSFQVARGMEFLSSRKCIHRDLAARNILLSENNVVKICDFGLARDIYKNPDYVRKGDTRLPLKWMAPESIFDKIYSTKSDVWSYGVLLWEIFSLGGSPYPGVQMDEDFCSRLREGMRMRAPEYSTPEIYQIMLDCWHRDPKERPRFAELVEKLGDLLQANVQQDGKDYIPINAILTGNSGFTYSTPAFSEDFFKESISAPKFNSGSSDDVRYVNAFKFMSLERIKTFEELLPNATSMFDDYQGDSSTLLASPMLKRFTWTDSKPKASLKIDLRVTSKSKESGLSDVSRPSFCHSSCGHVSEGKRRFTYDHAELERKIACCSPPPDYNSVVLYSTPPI
human Sirtuin 3 (SIRT3), SIRT3 (gene 23410), sequence (Q9NTG7 whole entry, looked up): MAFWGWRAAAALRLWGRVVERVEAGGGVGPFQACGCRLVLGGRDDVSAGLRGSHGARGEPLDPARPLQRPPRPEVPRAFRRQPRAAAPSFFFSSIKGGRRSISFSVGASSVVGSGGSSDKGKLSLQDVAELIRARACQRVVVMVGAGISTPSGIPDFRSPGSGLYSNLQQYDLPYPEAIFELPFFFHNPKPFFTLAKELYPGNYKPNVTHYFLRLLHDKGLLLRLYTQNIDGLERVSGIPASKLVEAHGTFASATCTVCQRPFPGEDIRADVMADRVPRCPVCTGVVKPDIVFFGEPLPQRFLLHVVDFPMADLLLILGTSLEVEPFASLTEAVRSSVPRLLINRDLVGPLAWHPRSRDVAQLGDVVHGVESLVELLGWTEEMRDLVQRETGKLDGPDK

As to `ClC1=C(Cl)C(Cl)(Cl)C(Cl)=C1Cl`, the call in experiment [1], in experiment [2] and in experiment [3] was inactive.
What is called AC50 is the concentration giving half of the maximal activity seen. `CCCOc1sc(C(=O)N2CCC(c3cc(CN)ccc3F)CC2)c(C)c1Br`: the result in [4] and in [6] was inactive. In addition, the AC50 in experiment [5] is 4.64 µM (active).
Turning to `CC[C@H](C)[C@@H](C(=O)O)n1sc2ccccc2c1=O`, the compound was classed as inactive in experiment [3] and in [7].
In the case of `CCCOC(=O)c1ccc(O)cc1`, the compound was classed as inactive in experiment [8].
On to `CC(C)(C)c1cccc(C(C)(C)C)c1O`, for which the call in [9] and in experiment [8] was inactive.
As for `CCCCCCCC(=O)O`, the compound was called inactive in experiment [9] and in [5]. In addition, the concentration at half-maximal activity (AC50) in experiment [7] is 6.65 µM (active).
`Nc1cccc2c(N)cccc12`: the outcome in [10], in [7], in [11] and in [12] was inactive.
As for `Cc1oc(-c2ccccc2)nc1CCOc1ccc(C[C@H](Nc2ccccc2C(=O)c2ccccc2)C(=O)O)cc1`, the AC50 in [9] was 18.3 µM (active).
For the compound `c1ccc2c(c1)ccc1ccccc12`, the outcome in experiment [4] was inactive.
Consider `CCC(=C(c1ccc(O)cc1)c1ccc(OCCN(C)C)cc1)c1ccccc1`, for which, in [11], the result was inactive. Further, in experiment [5], the half-maximal activity concentration (AC50) is 0.408 µM (active).
As for `CCCCOCCO`, the result in experiment [9] and in experiment [8] was inactive.
For `CC1=C(/C=C/C(C)=C/C=C/C(C)=C/C(=O)O)C(C)(C)CCC1`, the outcome in [8] and in experiment [5] was inactive.
Turning to `Cc1cc(CCN2CCN(c3nsc4ccccc34)CC2)cc2c1NC(=O)CC2(C)C`, the call in [7] was inactive.
Take `CC(=O)CC(C)(C)O`: in [13], the outcome was inactive.
Regarding `NC(=O)N(O)[C@@H]1C=C[C@H](Oc2cccc(Oc3ccc(F)cc3)c2)C1`, the call in [14] was inactive.
Take `NC(=O)N1C(=O)C(C(=O)c2cc(Cl)cs2)c2cc(F)c(Cl)cc21` (stereo not drawn): the result in [4] and in experiment [5] was inactive.
As to `N#C[C@@H]1CC(F)(F)CN1C(=O)CNC1CC2CCC(C1)N2c1ncccn1` (stereo partly drawn), in experiment [3], the call was inactive.
Turning to `Oc1cc2ccccc2c2ccccc12`, the AC50 in [6] was 7.7 µM (active).
